We go through 88 compounds from PubChem BioAssay AID687014 (The Scripps Research Institute Molecular Screening Center, 2013).

Screen size: about 370,000 compounds; about 6,800 (1.8%) were called active. Many of the other results were omitted from the sample, so actives are more common in it than they were. Unmarked numbers belong to inactive results.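 The calls were made as follows: active = activation above a cutoff set at the mean of all screened compounds plus 3 SD (cut at about 10% in these data); inactive = the rest.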

The subject of the test is Nuclear hormone receptor DAF-12 (Heterodera glycines), GAL4 fusion. Nature of the test: hgDAF-12 GAL4 fusion reporter activation – cell-based, luminescence, HEK293, UAS-luciferase, primary screen (AID 687014).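 Also: 0% = DMSO wells and 100% = sodium butyrate wells.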 The conditions noted are these: HEK293 GAL4-hgDAF12 UAS-luciferase reporter, agonist luminescence; at 6.8 µM; stronger effect = higher value; normalized to butyrate control. For orientation: A reporter such as luciferase makes a cellular process visible.
Regarding `OC(c1ccccc1)(c1ccccc1)C1CCN(CCCOc2ccc(-c3ccsc3)cc2)CC1`, the activation is -3.48%. In the case of `Cc1ccc(Nc2nc(-c3ccc(O)cc3O)cs2)nc1`, the activation is 11% (active).

Turning to `COc1ccc(-c2nc3n(c2Br)CCC3)cc1`, the activation was 5.25%. Take `COC(=O)C1=C(C)N(Cc2ccc(C(F)(F)F)cc2)C(=NCc2ccc(C(F)(F)F)cc2)NC1c1cccc(Cl)c1` (stereo not drawn): the activation was 6.59%. With `CC(C)(C)c1ccc(/C=C/C(=O)Nc2ncccn2)cc1`, the activation is 16.6% (active). With `COc1cc(/C=C/C(=O)O)cc(S(=O)(=O)Nc2ccccc2SC)c1OC` the figure was 1.71%; with `O=C(Nc1ccc(S(=O)(=O)N2CCc3ccccc3C2)cc1)c1ccccc1`, -0.73%.

In the case of `COC(=O)[C@H](CC(C)C)NS(=O)(=O)c1c(F)cccc1F`, the activation was -0.44%.

For `CN1CCN(NC(=O)c2ccc(S(=O)(=O)N3CCCCCC3)cc2)CC1`, the activation was -0.88%.

Take `O=S(=O)(c1ccccc1)N1CCC(c2nc3ccccc3o2)CC1`: the activation is -0.98%. In the case of `Cc1cc(Br)cn2c(Cc3ccccc3C(F)(F)F)c(-c3ccc(C#N)cc3)nc12` it was -0.23%; in that of `COc1ccc(Nc2ccc3ccccc3c2)cc1`, 18.4% (active); in that of `Cc1ccc(SCCC(=O)NCc2ccccn2)cc1`, 0.65%. In the case of `O=C(NCc1ccccc1Cl)c1ccc2c(=O)n(CC3CCCO3)c(=S)[nH]c2c1` (stereo not drawn), the activation is 1.69%. Take `c1ccc(-c2ccc3c(c2)NC(C2Nc4cc(-c5ccccc5)ccc4O2)O3)cc1` (stereo not drawn): the activation is -0.29%. On to `O=C(c1ccncc1)N1CC[C@H]2[C@H](CCCN2Cc2ccc(F)cc2)C1`, for which the activation was 5.55%. In the case of `O=C(CSc1nc2c(c(=O)[nH]1)CCCC2)N1CCCCC1` it was -4.02%; in that of `Cc1cccc(N2C(=O)SC(SC(=Nc3ccccc3)Nc3ccccc3)C2=O)c1` (stereo not drawn), 12.4% (active); in that of `CCCOc1ccccc1-c1nc(SCCC(=O)O)n[nH]1`, -0.41%. In the case of `O=C(N/N=C/c1ccoc1)c1ccc(Cl)cc1Cl`, the activation is 5.04%. In the case of `CC1CCCN(c2cccc3c2S(=O)(=O)N(Cc2ccc(F)cc2)[C@@H](C)[C@H](c2ccccc2)O3)C1` (stereo partly drawn) it was 2.2%. Consider `CC(CCN1CCC(C(O)(c2ccccc2)c2ccccc2)CC1)Oc1ccc([N+](=O)[O-])cc1Cl` (stereo not drawn), for which the activation is 4%.

On to `CC(=O)Nc1ccc(NC(=O)CSc2nnnn2C2CCCCC2)cc1`, for which the activation was 0.66%.

Turning to `CCCCOCC1CN(CCCC)S(=O)(=O)c2c(Oc3ccc(F)cc3)cccc2O1` (stereo not drawn), the activation is 3.59%. With `Cc1cccc(CN2CCN(C3CN(Cc4cn(Cc5cc(C)cc(C)c5)nn4)S(=O)(=O)C3)CC2)c1` (stereo not drawn) the figure was -3.8%. Regarding `Cc1cc(NC(=O)CSCC(=O)NC(C)c2ccccc2)no1` (stereo not drawn), the activation was 2.82%.

`O=C(NCc1cccnc1)c1nc(-c2cccs2)no1`: the activation is 4.85%. `CCOc1ccc(-n2c(SCC(=O)Nc3cc(C)c(NC(=O)c4ccccc4)cc3OC)nnc2-c2cccs2)cc1`: the activation is 7.81%. With `Cc1cnc(NC(=O)c2ccccn2)s1` the figure was 16.5% (active); with `CCOc1ccc(Oc2c(Cl)cnn(-c3ccc(C)cc3)c2=O)cc1`, 1.52%; with `C/C(=N/O)c1ccc(N2C(=O)C3C4C=CC(C3C2=O)C2C3C(=O)N(c5ccc(/C(C)=N/O)cc5)C(=O)C3C42)cc1` (stereo not drawn), -2.43%.

For `CCOCCCNC(=O)c1cc2c(=O)n3ccccc3nc2s1`, the activation is 3.33%. In the case of `COC(=O)C1CN(CCc2ccccc2)CCS(=O)(=O)N1Cc1cccc(Cl)c1` (stereo not drawn), the activation was -0.51%.

As to `COc1ccc(C(=O)OCCN2CCN(C3CN(Cc4cn(Cc5ccccc5F)nn4)S(=O)(=O)C3)CC2)cc1OC` (stereo not drawn), the activation was -1.46%. With `Cc1ccc(CN2CCCCC(NC(=O)C3CCCCC3)C2=O)cc1` (stereo not drawn), the activation was -1.5%. For `O=C(c1cc(COc2cccc(C(F)(F)F)c2)on1)N1CCSCC1`, the activation is -1.54%. As for `COc1cc(/C=C(\C#N)c2nc3c(s2)CC(C)CC3)ccc1O` (stereo not drawn), the activation is 13.1% (active).

As for `Cc1cccc(Cn2cnc3c(N)c(C)c(C)cc32)c1`, the activation was -4.28%. `O=C(Nc1ncccc1O)c1ccc(C(=O)c2ccccc2)cc1`: the activation is 85% (active).

For the compound `COc1ccccc1/C=N/N1CCN(Cc2ccccc2Cl)CC1`, the activation was 3.82%.

Consider `Cc1cc(OC(=O)c2ccccc2Cl)ccc1N1C(=O)CCC1=O`, for which the activation is 1.41%.

For `COc1cccc(CNCc2ccc3c(c2)OCO3)c1`, the activation is -0.87%. As to `O=C(C=CC(=O)Nc1ccc(F)cc1F)Nc1ccc(F)cc1F`, the activation is -0.27%. Consider `COc1cccc(C(NC(C)=O)c2nc(-c3cnc4ccccc4c3)cs2)c1` (stereo not drawn), for which the activation is -1%. In the case of `Cc1ccn(CC(=O)N2N=C(C(F)F)CC2(O)C(F)F)n1` (stereo not drawn), the activation is 1.75%. Take `NS(=O)(=O)c1ccc2nc(NC(=O)C3=COCCO3)sc2c1`: the activation was 12.8% (active).

In the case of `Cc1nc(NC(=O)c2ccc3c(c2)OCCO3)ccc1Br`, the activation was 7.16%. `COc1ccc(-n2c(COc3ccccc3)nnc2SCC(=O)Nc2ccc3c(c2)OCO3)cc1`: the activation was -2.9%. `Cc1ccc(-c2nc3ccccc3[nH]c2=O)cc1`: the activation was 10.9% (active). In the case of `CC1=C(C(=O)NC2CC(C)(C)Cc3c2cnn3-c2ccc(C)cc2)OCCO1` (stereo not drawn) it was -2.28%; in that of `CC(c1c[nH]c2ccccc12)c1c(-c2ccccc2)n(C)c2ccccc12` (stereo not drawn), 0.36%; in that of `O=C(Nc1ncccc1O)c1ccc(S(=O)(=O)N2CCCCCC2)cc1`, 10.7% (active). Regarding `COC(=O)C[C@@H]1CC[C@@H]2[C@H](COc3ccc(NC(=O)c4cccc(F)c4)cc3C(=O)N2C)O1`, the activation is 7.18%.

As to `O=C(COc1cccc(Cl)c1)NCc1ccccc1`, the activation was 10.5% (active). As to `O=C(NCCS(=O)(=O)N1CCN(c2ccccc2F)CC1)c1ccc(Br)o1`, the activation is 0.09%. As to `O=C(Nn1c(SCc2ccc([N+](=O)[O-])cc2)nc2ccccc2c1=O)c1ccc(F)cc1`, the activation was 16.4% (active). Take `CC(C)Cc1cc(C(=O)Nc2cc(Br)ccc2O)no1`: the activation was 6.04%. Consider `COc1cccc(CNC(=O)[C@H]2CCCN2C(=O)[C@H]2CCCN2C(=O)c2ccc(F)cc2)c1`, for which the activation was -0.01%. Consider `O=C(CSC1CC(=O)N(CCc2ccccc2)C1=O)Nc1ccc(Cl)cc1` (stereo not drawn), for which the activation was 3.22%. Turning to `CCOC(=O)c1ccc2c(c1)nc(SCC(=O)NC(C)C)n2CC`, the activation is -0.22%. For `Cc1ccc(NC(=O)C(=O)NCc2ccco2)c(C)c1`, the activation was 6.27%. Take `Cc1ccc(-n2cc3ccc([N+](=O)[O-])cc3n2)cc1`: the activation was 17.1% (active).

With `COc1ccc(C2CC(c3cccs3)=Nc3ccccc3S2)cc1OC` (stereo not drawn), the activation is 6.91%. Take `COc1ccc(Cn2cc(CN3[C@@H](CC(C)C)COc4cc(Br)ccc4S3(=O)=O)nn2)cc1`: the activation is 2.35%. With `COc1ccc(S(=O)(=O)N[C@@H]2C=C[C@@H](CC(=O)N3CCc4ccccc4C3)O[C@@H]2CO)cc1` the figure was -1.55%; with `CC(=O)c1cc(C#N)c(N2CC(C)OC(C)C2)nc1C` (stereo not drawn), 0.39%; with `O=C(NCc1ccccc1)[C@@H]1CCCN1C(=O)[C@@H](NS(=O)(=O)c1ccc(F)cc1F)C1CCCCC1`, -0.9%. Consider `CC(=O)c1cccc(NC(=O)Nc2ccc(C)cc2)c1`, for which the activation was 11.1% (active).

In the case of `CN1C[C@]2(C=C3CCCCC3n3c(=O)n(-c4ccccc4)c(=O)n32)N=C1NC(=O)c1ccccc1` (stereo partly drawn), the activation was 2.4%.

For the compound `COc1ccc2cc(C(=O)C3CCCN(C(=O)c4sc(C)nc4C)C3)ccc2c1` (stereo not drawn), the activation was -1.02%. As to `O=C1C(=O)N(Cc2ccc(-c3ccsc3)cc2)c2ccc(OC(F)(F)F)cc21`, the activation was -4.58%. With `O=C(NCc1ccccc1)[C@@H]1CCCN1C(=O)[C@H]1CCCN1C(=O)c1cccc(Cl)c1`, the activation was 2.12%. As for `COc1ccc(CN2C[C@H]3CON(C)[C@H]3C[C@H]2c2ccc(-c3cccc(F)c3)cc2)cc1`, the activation was -1.7%. In the case of `Cc1ccc(C)c(C(C)NC(=O)C2CCCO2)c1` (stereo not drawn) it was -0.46%; in that of `CCOC(=O)c1ccc2c(c1)nc(C)n2CC`, 12.8% (active). Take `O=S1(=O)c2c(cccc2N2CC[C@H](O)C2)O[C@@H]2CCN1C2`: the activation is -2.37%. As for `CCOc1ccc(NC(=O)c2ccc(NC(=O)C3CCCO3)cc2)cc1` (stereo not drawn), the activation was -1.61%.

Consider `COc1ccc(-c2cn3cccnc3n2)cc1`, for which the activation was 14.7% (active). Take `COc1ccc(N2CCN(CCNS(=O)(=O)c3ccc(Cl)s3)CC2)cc1`: the activation was 2.51%. In the case of `O=C(Nc1nc2ccc(Cl)cc2s1)c1cc(-c2ccc(Cl)cc2)nc2ccccc12` it was -1.16%; in that of `CC(C)CNc1cccc2c1S(=O)(=O)N[C@H](C)CO2`, -0.06%. In the case of `S=C1NC(c2ccccc2)=NCN1c1ccc(Br)cc1`, the activation is 4.34%.

As for `CC(C)C(C#CC1CC1)N(Cc1ccc2c(c1)OCO2)C(N)=NC(=O)/C=C/c1cccc(C(F)(F)F)c1` (stereo not drawn), the activation is 0.47%. For the compound `COC(=O)c1cc2c(N)c(C(=O)c3ccc(Cl)cc3)sc2nc1C(OC)OC`, the activation was -0.74%. `CCOc1c(N2CCCCC2)c(=O)c1=O`: the activation is -2.21%. Consider `O=C(CSc1nnc(-c2ccco2)o1)NCC(=O)c1ccccc1`, for which the activation was -1.52%.

In the case of `CC(C)(C)c1ccc(C(=O)Nc2cc(Cl)c(Br)cc2C(=O)O)cc1`, the activation is -1.36%. Consider `Cc1ccc(C(=O)NCC(=O)OCC(=O)Nc2cccc(S(=O)(=O)N3CCCC3)c2)cc1C`, for which the activation was 0.26%.
